Compound activity: PubChem BioAssay, National Center for Advancing Translational Sciences (NCATS)
BAZ2B inh: inhibitors of human BAZ2B bromodomain; AlphaScreen BAZ2B-H3K14Ac peptide displacement; Potency, µM (highest dose often 114 µM), without a hit: at the highest dose activity change, negative = inhibition, most hits filed as inhibitors; hit rate 4.4% among 360,000; AID 504333; further: potency means the concentration at half of the fitted maximal effect; on the % scale 0 is the no-effect control and ±100 the full control effect; nearly all actives have a fitted effect of over 60% in size
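AlphaScreen displacement: compounds (up to 110uM) incubated 30 min at room temperature with a preformed 50 nM BAZ2B/50 nM biotinylated H3K14Ac peptide complex in PBS pH 7.4 with Tween-20. Donor and acceptor beads at 10 ug/mL final added, 20 min light-protected before reading.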
Six1-Eya2 blk: inhibitors of human Six1/Eya2 interaction; Q15475+O00167; AID 651725; hit rate 0.56% among 360,000; AlphaScreen GST-Six1/His-Eya2 binding, biochemical; stronger effect = lower value; activity change, % (no concentration beside the values); in the data active means activity change below about -65%; inconclusive means mostly about -30% to -63%; further: on the % scale 0 is the no-effect control and ±100 the full control effect
Target sequence (O00167 whole entry, looked up): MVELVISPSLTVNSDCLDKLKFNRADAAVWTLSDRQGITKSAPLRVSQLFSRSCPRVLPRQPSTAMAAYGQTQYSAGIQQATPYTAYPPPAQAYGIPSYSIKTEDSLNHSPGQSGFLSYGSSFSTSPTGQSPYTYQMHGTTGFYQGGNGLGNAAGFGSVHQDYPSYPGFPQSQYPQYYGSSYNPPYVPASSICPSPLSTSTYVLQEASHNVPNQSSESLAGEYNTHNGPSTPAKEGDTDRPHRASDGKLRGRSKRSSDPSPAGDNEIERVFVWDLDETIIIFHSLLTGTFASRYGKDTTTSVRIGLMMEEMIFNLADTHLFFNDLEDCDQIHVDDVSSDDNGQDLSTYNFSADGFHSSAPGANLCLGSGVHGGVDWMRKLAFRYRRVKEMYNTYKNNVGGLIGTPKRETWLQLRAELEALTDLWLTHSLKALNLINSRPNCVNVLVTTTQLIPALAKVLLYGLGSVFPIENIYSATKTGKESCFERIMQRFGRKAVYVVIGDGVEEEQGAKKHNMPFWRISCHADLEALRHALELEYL
Target sequence (Q15475 whole entry, looked up): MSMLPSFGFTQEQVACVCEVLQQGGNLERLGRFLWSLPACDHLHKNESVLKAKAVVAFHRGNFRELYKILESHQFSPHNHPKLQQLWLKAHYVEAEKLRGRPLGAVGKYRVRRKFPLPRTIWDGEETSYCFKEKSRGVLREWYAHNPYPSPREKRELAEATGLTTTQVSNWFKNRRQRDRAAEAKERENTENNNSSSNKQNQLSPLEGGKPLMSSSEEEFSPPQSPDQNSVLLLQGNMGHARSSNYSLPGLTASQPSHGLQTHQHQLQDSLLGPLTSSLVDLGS
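GST-Six1 + His-Eya2 (5X stock: 250/500 nM); Tris pH 8.0, 300 mM NaCl, 0.05% BSA, 0.02% Tween 20; GSH donor/Ni acceptor beads; 1 h 37 °C dark; AlphaScreen readout.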
HP1b binding inh: HP1-beta chromodomain-methylated histone interaction inhibition; AlphaScreen HP1-beta / biotin-H3K9me3 peptide binding; Potency, µM (top dose mostly 114 µM), without a hit: at the highest dose activity change, negative = inhibition, hits mostly inhibitors; hit rate 0.56% among 390,000; AID 540317; further: potency means the concentration at half of the fitted maximal effect; nearly all actives have a fitted effect of over 70% in size
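Compound inhibition of the preformed complex between 50 nM HP1-beta and 50 nM biotinylated H3K9me3 peptide was read by AlphaScreen. Buffer was PBS pH 7.4 with 0.01% Tween-20. Incubations ran 30 min at room temperature, with 10 ug/mL donor/acceptor beads.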
JMJD2A Tudor: JMJD2A Tudor domain (human) inhibition; O75164; AlphaScreen JMJD2A-Tudor / H3K4me3 peptide binding; Potency, µM (doses to about 114 µM), without a hit: top-dose activity change, negative = inhibition, most hits filed as inhibitors; hit rate 4.4% among 390,000; AID 504339; further: potency means the concentration at half of the fitted maximal effect; on the % scale 0 is the no-effect control and ±100 the full control effect; nearly all actives have a fitted effect of over 50% in size
G9a inh: blocks human histone lysine methyltransferase G9a. Q96KQ7. G9a H3K9 monomethylation, AlphaScreen, 2 h. Potency, µM (titrated, usually from 102 µM), without a hit: top-dose activity, negative = inhibition, usual class: inhibitors. hit rate 8.8% among 350,000. AID 504332; further: potency means the concentration at half of the fitted maximal effect; on the % scale 0 is the no-effect control and ±100 the full control effect; nearly all actives have a fitted effect of over 75% in size
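Readings reflect AlphaScreen signal from monomethyl-H3K9 antibody detection. HMT at 20 nM; substrate b-H3K9 500 nM; cofactor SAM 20 uM; 2 h RT reaction; compounds tested as titrations in qHTS with 15 min preincubation.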
CtBP-E1A blk: blocks the CtBP interaction with E1A. AlphaScreen GST-E1A/His-CtBP binding, 1536-well; stronger effect = lower value. activity change, % (no concentration beside the values). hit rate 0.49% among 340,000. AID 651724; in the data active means activity change below about -65%; inconclusive means mostly about -30% to -63%; further: on the % scale 0 is the no-effect control and ±100 the full control effect
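Steps: dispense buffer (Tris pH 8.0, NaCl 300 mM, TCEP 1 mM, BSA, Tween 20); add 5X protein mix (GST-E1A, His-CtBP, 125 nM each); pin 23 nL compound; 2 h at 37 °C, dark; add 5X beads (50 ug/mL); 1 h; read.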
* = called active by the depositor; [ ] = another dose, or the depositor's remark. Shown are actives, neighbours in structure and some others; about 10% of the full set was active somewhere. Unless noted, the call rests on the fitted dose curve; in most records, active means well fitted inhibition curve with a large enough effect; inconclusive means small, poorly fitted or top-dose-only effect; inactive means no such curve, though single readings can be large or run the other way.

For O=c1c2ccccc2nc(-c2cccc(Cl)c2)n1O the results were BAZ2B inh inconclusive, Six1-Eya2 blk 1.9, HP1b binding inh 38.3%, JMJD2A Tudor inconclusive, G9a inh -38.2%[59 µM] and CtBP-E1A blk 0.0.
`Cc1ccc(C(O)c2ncc(-c3ccc(Cl)cc3)[nH]2)cc1F` (stereo not given) gave Six1-Eya2 blk -12.6 and CtBP-E1A blk -8.0.
For O=C(Nc1ccc(S(=O)(=O)NCc2ccco2)cc1)c1cccc(F)c1 the results were BAZ2B inh -29.1%, Six1-Eya2 blk 0.4, HP1b binding inh -16.3%, JMJD2A Tudor -20.1%, G9a inh 56.2µM* and CtBP-E1A blk -19.0.
`Cc1cccc(-c2c3c(=O)n(C)c(=O)n(C)c3cn2CCO)c1` gave BAZ2B inh 7.9%, Six1-Eya2 blk -12.0, HP1b binding inh 47.8%, JMJD2A Tudor -15.6%, G9a inh 22.4µM* and CtBP-E1A blk 3.5.
`COCCNC(=O)Cn1c(=O)n(-c2ccc(C)c(C)c2)c(=O)c2c3c(sc21)CCCCC3` gave BAZ2B inh 7.3%, HP1b binding inh 11.9%, JMJD2A Tudor -7.8% and G9a inh -7.9%[59 µM].
NNc1nc(Nc2ccccc2)nc(Nc2ccccc2)n1 was read as BAZ2B inh 22.4µM*, Six1-Eya2 blk -18.6, HP1b binding inh 39.5%, JMJD2A Tudor -29.2%, G9a inh 34.9% and CtBP-E1A blk -9.1.
Screening O=C(Nc1cccc(Cl)c1Cl)c1ccc2c(c1)N(Cc1cccc(Cl)c1)C(=O)c1ccccc1S2(=O)=O returned BAZ2B inh 15.1%, HP1b binding inh 63.5%, JMJD2A Tudor -8.6% and G9a inh 36.6%[59 µM].
Screening CC(NC(=O)c1ccccc1)C(=O)NNC(=O)c1ccccc1Cl (stereo not given) returned BAZ2B inh -3.5%, Six1-Eya2 blk 8.6, HP1b binding inh 23.5%, JMJD2A Tudor -15.5% and G9a inh 12.9%[12.7 µM].
COc1cc(-c2nnc(NC(=O)c3ccc(S(=O)(=O)N4CCOCC4)cc3)o2)cc(OC)c1OC was read as BAZ2B inh 5.9% and G9a inh -42.3%.
For Cc1nc(NC(=O)C(Cl)Cl)sc1C(=O)N(C)C the results were BAZ2B inh inconclusive, Six1-Eya2 blk 11.1, HP1b binding inh 9.7%, JMJD2A Tudor 79.4µM*, G9a inh inconclusive and CtBP-E1A blk 2.0.
`Fc1ccc(Nc2ccnc(-c3ccccc3C(F)(F)F)n2)cc1` gave G9a inh 6.4%[0.501 µM].
`NC(=O)c1ccc[n+]([C@@H]2O[C@H](COP(=O)([O-])OP(=O)(O)OC[C@H]3O[C@@H](n4cnc5c(N)ncnc54)[C@@H](O)[C@@H]3O)[C@@H](O)[C@@H]2O)c1` gave G9a inh 9.4%[21.5 µM].
`CC1(C(=O)NNC(=O)c2cccc([N+](=O)[O-])c2)CC1(Br)Br` (stereo not given) gave BAZ2B inh -35.1%, Six1-Eya2 blk 21.5, HP1b binding inh 85.4%, JMJD2A Tudor -22.8%, G9a inh 20µM* and CtBP-E1A blk 8.5.
COc1ccc(N2CCN(C(=O)c3cn(C)c(=O)c4c3c3ccccc3n4C)CC2)cc1 was read as BAZ2B inh 44.7µM*, Six1-Eya2 blk -20.8, HP1b binding inh -10.5%, JMJD2A Tudor inconclusive, G9a inh 31.6µM* and CtBP-E1A blk -18.3.
`CCN(CC)S(=O)(=O)c1cccc(-c2nnc(SCc3nnc(-c4cccs4)o3)n2N)c1` gave BAZ2B inh 9.3%, Six1-Eya2 blk 2.0, HP1b binding inh 23.0%, JMJD2A Tudor 2.6%, G9a inh 50.1µM* and CtBP-E1A blk -0.1.
Cc1ccc(-c2cn3c(n2)sc2cc(C(=O)NCCCc4ccccc4)ccc23)c(C)c1 was read as BAZ2B inh 63.0%, HP1b binding inh 148.4%, JMJD2A Tudor 89.8% and G9a inh 98.3%[59 µM].
`CC1CN(c2ccc([N+](=O)[O-])cn2)CC(C)O1` (stereo not given) gave BAZ2B inh 1.5%, Six1-Eya2 blk 0.1, HP1b binding inh 5.3%, JMJD2A Tudor -14.8%, G9a inh -0.7% and CtBP-E1A blk 7.2.
COc1ccc(N2CCN(C(=O)NC34CC5CC(CC(C5)C3)C4)CC2)cc1 was read as BAZ2B inh inconclusive, Six1-Eya2 blk -9.4, HP1b binding inh -19.4%, JMJD2A Tudor inconclusive, G9a inh inconclusive and CtBP-E1A blk -10.0.
